Screens from PubChem.
Only some compounds are listed: those with a hit (about 11% of all), similar ones and a draw of the others.
ALDH1A1 inh: ALDH1A1 (human) enzyme inhibition | P00352 | Purified ALDH1A1, NADH fluorescence, propionaldehyde substrate | Potency, µM (series often up to 75.3 µM), most hits filed as inhibitors | 220,000 tested, 7.3% active | AID 1030; active = well fitted inhibition curve with a large enough effect, not every such curve was filed as active; inconclusive = small, poorly fitted or top-dose-only effect, or another doubt; inactive = no such curve, though single readings can be large or run the other way
HTT cytoprotect: cytoprotection in Huntington HTT-Q103 PC12 cell model; Potency, µM (series often up to 56.4 µM), usual class: activators; 230,000 tested, 0.14% active; PC12 HTT-Q103 induced, cytoprotection, ATP luminescence, 40 h; note: nearly all actives have a fitted effect of over 45% in size
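Compounds added alongside 100 nM tebufenozide, which induces toxic Q103 huntingtin exon 1-GFP in stable PC12 cells; surviving cells quantified by luminescent ATP measurement. Medium: phenol red-free DMEM, 5% equine and 5% calf serum.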
HPGD block: inhibitors of human 15-hydroxyprostaglandin dehydrogenase (HPGD); purified HPGD, NADH fluorescence kinetic, PGE2 substrate; 150,000 tested, 4.3% active; Potency, µM, hits mostly inhibitors; AID 894; active = well fitted inhibition curve with a large enough effect, not every such curve was filed as active; inconclusive = small, poorly fitted or top-dose-only effect, or another doubt; inactive = no such curve, though single readings can be large or run the other way
Target sequence (P15428 whole entry, looked up): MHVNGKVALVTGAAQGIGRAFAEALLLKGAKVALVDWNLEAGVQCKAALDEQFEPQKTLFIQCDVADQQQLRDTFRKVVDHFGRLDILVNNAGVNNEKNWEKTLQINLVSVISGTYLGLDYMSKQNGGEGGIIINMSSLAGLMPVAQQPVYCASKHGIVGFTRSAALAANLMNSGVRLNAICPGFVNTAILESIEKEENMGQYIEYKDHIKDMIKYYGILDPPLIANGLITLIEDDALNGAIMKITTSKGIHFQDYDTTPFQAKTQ
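20 nM HPGD preincubated 15 min at room temperature with compound in 50 mM Tris-HCl pH 8, 0.01% Tween 20. Started with 1 mM NAD+ and 30 uM prostaglandin E2; NADH fluorescence (360/450 nm) read 5 times over 30-s intervals, last minus first.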
CBFb-RUNX1 inh: inhibitors of human CBF-beta and RUNX1 interaction. Q01196+Q13951. AlphaScreen CBFb-His/RUNX1-biotin binding, biochemical. Potency, µM (series often up to 59.8 µM), actives largely listed as inhibitors. 230,000 tested, under 10 active
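CBF-beta (His) and RUNX1 (biotin), 30 nM each; 20 min preassociation; + compound, 15 min; + beads 50 ng each (Ni, streptavidin), 90 min; RT; AlphaScreen read.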
PNC assembly inh: blocks assembly of the perinucleolar compartment | PC3M PTB-GFP, PNC prevalence imaging, 16 h; active compounds read low | activity change (PNC), negative = inhibition, % at 10 µM | 140,000 tested, 3.1% active;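 active = readout at or below -70, meaning at least 70% loss of cells showing the perinucleolar compartment, a nuclear body marking cancer cells; inconclusive = readout between -30 and a set limit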
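PC3M cells stably expressing PTB-GFP, 750–1000 cells/well, treated 16 h at 37 °C with compound (23 nl of library stock), in duplicate. After paraformaldehyde fixation and Hoechst stain, imaged at 20x; PNC prevalence scored by image analysis.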
HttQ103 aggreg: inhibitors of mutant huntingtin aggregate formation in PC12 cells; PC12 HttQ103-GFP aggregates, Acumen cytometry, 40 h; Potency, µM (top dose mostly 46.1 µM), usual class: inhibitors; 220,000 tested, 1.1% active; AID 1688; note: nearly all actives have a fitted effect of over 60% in size
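Compounds (qHTS titration) were added to PC12 cells expressing an ecdysone-driven HTT exon 1 Q103–GFP fusion after induction with 100 nM tebufenozide. Aggregate formation was measured as GFP objects in cell lysates.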
Large screens that a line does not name were inactive. Unless noted, calls come from the whole dose curve; as a rule, active = well fitted curve in the direction sought with a large enough effect; inconclusive = small, poorly fitted or top-dose-only effect, or another doubt; inactive = no such curve, though single readings can be large; an effect the other way counts as inactive or inconclusive.

CC(C)(C)c1ccc(OCC(=O)N/N=C/C2CC=CCC2)cc1 (centres undefined)	ALDH1A1 inh 32µM (no result: HPGD block, PNC assembly inh)
CCOCC(=O)Nc1ccc2c(c1)OCCO2	ALDH1A1 inh inconclusive, HPGD block 14µM, PNC assembly inh inconclusive
CC1CCN(c2ccc(C(=O)O)cc2N)CC1	none (no result: HPGD block)
Cc1cnc(CNc2nc(-c3ccc(N(C)C)cc3)nc3ccccc23)cn1	none (no result: CBFb-RUNX1 inh, PNC assembly inh, HttQ103 aggreg)
COC(CNC(=O)c1ccc2c(c1)nc(C)n2-c1cccc(F)c1)OC	HPGD block 11µM
NC(=S)Nc1ccc2c(c1)OCO2	HTT cytoprotect inconclusive (no result: HPGD block, PNC assembly inh)
Cc1ccc(S(=O)(=O)c2nc(-c3ccco3)oc2NCC2CCCO2)cc1 (centres undefined)	ALDH1A1 inh 10µM (no result: HTT cytoprotect)
COc1ccc(-n2c(=O)c(-c3cn(C)c4ccccc34)nc3cncnc32)cc1	ALDH1A1 inh inconclusive (no result: CBFb-RUNX1 inh, PNC assembly inh, HttQ103 aggreg)
CN(C)C(=O)CSc1nnc(-c2ccc(F)cc2)c2ccccc12	none (no result: ALDH1A1 inh, HPGD block, PNC assembly inh)
COc1ccc(S(=O)(=O)NCCSCc2cccs2)cc1	ALDH1A1 inh 1µM, HttQ103 aggreg inconclusive
CC1=NN(c2ccccc2)C(=O)/C1=C/c1cccs1	ALDH1A1 inh 14µM, HPGD block 32µM, PNC assembly inh inconclusive
O=C(NC1CCN(C(=O)N2c3ccccc3Sc3ccccc32)CC1)c1ccccc1F	ALDH1A1 inh 11µM
COc1cccc(C(=O)N/N=c2\oc3c(OC)cccc3cc2C(=O)NCc2ccccc2)c1	ALDH1A1 inh 0.32µM
CCc1cc2cc(OC)ccc2nc1SCC(=O)NNC(=O)c1ccco1	none (no result: HPGD block, PNC assembly inh)
O=C(CSc1ncn[nH]1)NC1CC2CCC1C2 (centres undefined)	ALDH1A1 inh inconclusive, HPGD block 16µM
O=C(Nc1cc2nn(-c3ccccc3)nc2cc1Cl)c1ccco1	none
O=c1cc(C(F)(F)C(F)F)oc2ccccc12	none
COc1cc2[nH]c(=O)n3nc(-c4ccccc4)nc3c2cc1OC	ALDH1A1 inh inconclusive, HPGD block inconclusive, PNC assembly inh -100.0
Cc1ccc(C2NC(=O)NC(O)(C(F)(F)F)C2C(=O)c2ccccc2)o1 (centres undefined)	ALDH1A1 inh 8.9µM
O=C(CCCOc1ccccc1)N1CCc2ccccc2C1	HPGD block inconclusive
S=c1[nH]nc(C2CCCCC2)n1/N=C/c1ccc(Br)s1	HPGD block 5.01µM
C[C@@]12CC[C@@H]3[C@H](CCC4=CC(=O)CC[C@]43C)[C@@H]1CC[C@@H]2C(=O)COS(=O)(=O)c1ccc(Br)cc1	ALDH1A1 inh 3.55µM (no result: CBFb-RUNX1 inh, PNC assembly inh, HttQ103 aggreg)
CCOc1cc(/C=N/NC(=O)Cn2nc([N+](=O)[O-])cc2C)cc(Br)c1OCc1ccccc1F	none
CC12CCC(C1)C(C)(C)C2=O (centres undefined)	none (no result: ALDH1A1 inh, HPGD block, CBFb-RUNX1 inh, PNC assembly inh)
CCOC(=O)CN(Cc1ccccc1)S(=O)(=O)c1ccc(NC(C)=O)cc1	ALDH1A1 inh 5.62µM, PNC assembly inh inconclusive
O=S(=O)(c1ccccc1)c1nc(-c2ccco2)oc1NCc1cccnc1	ALDH1A1 inh inconclusive
O=C(NCC1CCCO1)c1sc(=S)n2c1[nH]c(=O)c1ccc(C(=O)N3CCCCC3)cc12 (centres undefined)	ALDH1A1 inh inconclusive, HPGD block 0.447µM
CC(C)(C)c1cc(CN2CCCCC2)cc(C(C)(C)C)c1O	ALDH1A1 inh 14µM
CN(Cc1cc(C(C)(C)C)cc(Br)c1O)Cc1cc(C(C)(C)C)cc(Br)c1O	none (no result: CBFb-RUNX1 inh, PNC assembly inh, HttQ103 aggreg)
C/C(=C\c1ccco1)C1C(C#N)=C(N)OC2=C1C(=O)CC(C)(C)C2 (centres undefined)	ALDH1A1 inh 13µM
O=C(/C=C/C#Cc1cccc(NS(=O)(=O)c2ccccc2)c1)NO	none (no result: ALDH1A1 inh, HTT cytoprotect, HPGD block, PNC assembly inh, HttQ103 aggreg)
Cc1ccc(/C=C2/NC(=O)N(Cc3ccccc3)C2=O)o1	ALDH1A1 inh 3.5µM, HPGD block 25µM (no result: HTT cytoprotect)
O=C(c1ccccc1Br)N1CCN(c2ccc([N+](=O)[O-])c(N3CCOCC3)c2)CC1	ALDH1A1 inh 7.94µM (no result: HPGD block, PNC assembly inh)
COc1cccc(CCc2ccccc2OCC(CN(C)C)OC(=O)CCC(=O)O)c1 (centres undefined)	none (no result: ALDH1A1 inh, HPGD block, CBFb-RUNX1 inh, PNC assembly inh)
CC(NC(=O)c1cccnc1)C(c1cccs1)N1CCN(c2ccccc2F)CC1 (centres undefined)	none (no result: ALDH1A1 inh, HPGD block, PNC assembly inh)
COC(=O)c1ccc(COC(=O)c2ccc(-n3cnnn3)cc2)o1	ALDH1A1 inh 20µM
Cc1ccccc1-c1nc(CN2CCCC(C(=O)NCCCN3CCOCC3)C2)c(C)o1 (centres undefined)	none
C=CCn1c(C)cc(C2=NNC(=NCc3ccccc3)SC2)c1C	ALDH1A1 inh inconclusive (no result: HPGD block, PNC assembly inh)
COC(=O)/C(C#N)=C1/SC=C(C)N1c1ccccc1	ALDH1A1 inh 11.2µM, PNC assembly inh inconclusive
COc1cccc(-n2nnc3c(=O)n(Cc4ccc(F)cc4)cnc32)c1	HPGD block 28.2µM
